How the values were obtained:
Experiment in all cases: log2 ratio of Biotin-Ahx-Ub-VS probe labelling (fragment/DMSO); higher = less target engagement (more negative = stronger competition), active = hit call of the paper (q ≤ 0.05, log2 ratio ≤ -1)
Details in all cases: compound concentration: 200 uM; treatment time: 3 h
[1] = biological target: USP34 (UniProt Q70CQ2)
Procedure, shortened: (§1)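 Values give the average log2 ratio of fragment to vehicle, assessed by unpaired t-test on global-median-normalised Spectronaut label-free quantities. Proteins needed ≥2 unique peptides. HEK293T lysate (495 µg per sample) was treated in triplicate with fragment at 200 µM or vehicle for 3 h and then with Biotin-Ahx-Ub-VS at 0.5 µM final for 1 h. Labelled DUBs were NeutrAvidin-enriched, digested and run by diaPASEF LC-MS/MS.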

[2] = biological target: T1, USP36 (UniProt Q9P275)
T1 sequence (whole entry): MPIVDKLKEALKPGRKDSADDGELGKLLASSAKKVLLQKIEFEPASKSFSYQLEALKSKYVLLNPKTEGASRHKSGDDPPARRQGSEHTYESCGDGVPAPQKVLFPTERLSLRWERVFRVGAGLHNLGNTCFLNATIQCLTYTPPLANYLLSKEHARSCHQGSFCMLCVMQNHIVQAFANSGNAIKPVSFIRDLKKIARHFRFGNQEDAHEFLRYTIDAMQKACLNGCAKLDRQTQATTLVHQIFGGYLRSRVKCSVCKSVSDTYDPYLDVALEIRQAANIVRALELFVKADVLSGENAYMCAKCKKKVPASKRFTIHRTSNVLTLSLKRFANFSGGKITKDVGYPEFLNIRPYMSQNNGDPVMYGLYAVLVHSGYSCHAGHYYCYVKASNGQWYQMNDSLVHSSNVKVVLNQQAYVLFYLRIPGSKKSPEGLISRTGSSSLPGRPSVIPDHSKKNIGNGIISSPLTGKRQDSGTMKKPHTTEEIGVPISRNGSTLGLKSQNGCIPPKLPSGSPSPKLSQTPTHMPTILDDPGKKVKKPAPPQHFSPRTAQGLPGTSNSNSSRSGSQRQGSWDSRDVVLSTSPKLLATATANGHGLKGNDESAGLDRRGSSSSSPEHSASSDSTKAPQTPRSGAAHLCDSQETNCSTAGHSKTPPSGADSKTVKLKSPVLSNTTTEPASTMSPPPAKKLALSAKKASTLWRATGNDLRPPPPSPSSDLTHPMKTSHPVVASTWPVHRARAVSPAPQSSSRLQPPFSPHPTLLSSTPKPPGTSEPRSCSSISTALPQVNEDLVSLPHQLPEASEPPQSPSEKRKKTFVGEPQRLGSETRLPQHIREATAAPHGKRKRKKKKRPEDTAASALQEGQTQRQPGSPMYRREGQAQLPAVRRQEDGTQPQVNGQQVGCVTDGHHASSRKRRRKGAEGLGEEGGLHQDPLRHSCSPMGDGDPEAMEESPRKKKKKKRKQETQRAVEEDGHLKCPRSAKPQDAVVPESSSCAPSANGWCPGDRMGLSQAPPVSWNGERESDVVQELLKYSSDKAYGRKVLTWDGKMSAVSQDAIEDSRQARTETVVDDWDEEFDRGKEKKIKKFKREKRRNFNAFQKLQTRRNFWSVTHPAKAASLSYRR
Procedure, shortened: as §1

[3] = biological target: T2, USP38 (UniProt Q8NB14)
T2 sequence (whole entry): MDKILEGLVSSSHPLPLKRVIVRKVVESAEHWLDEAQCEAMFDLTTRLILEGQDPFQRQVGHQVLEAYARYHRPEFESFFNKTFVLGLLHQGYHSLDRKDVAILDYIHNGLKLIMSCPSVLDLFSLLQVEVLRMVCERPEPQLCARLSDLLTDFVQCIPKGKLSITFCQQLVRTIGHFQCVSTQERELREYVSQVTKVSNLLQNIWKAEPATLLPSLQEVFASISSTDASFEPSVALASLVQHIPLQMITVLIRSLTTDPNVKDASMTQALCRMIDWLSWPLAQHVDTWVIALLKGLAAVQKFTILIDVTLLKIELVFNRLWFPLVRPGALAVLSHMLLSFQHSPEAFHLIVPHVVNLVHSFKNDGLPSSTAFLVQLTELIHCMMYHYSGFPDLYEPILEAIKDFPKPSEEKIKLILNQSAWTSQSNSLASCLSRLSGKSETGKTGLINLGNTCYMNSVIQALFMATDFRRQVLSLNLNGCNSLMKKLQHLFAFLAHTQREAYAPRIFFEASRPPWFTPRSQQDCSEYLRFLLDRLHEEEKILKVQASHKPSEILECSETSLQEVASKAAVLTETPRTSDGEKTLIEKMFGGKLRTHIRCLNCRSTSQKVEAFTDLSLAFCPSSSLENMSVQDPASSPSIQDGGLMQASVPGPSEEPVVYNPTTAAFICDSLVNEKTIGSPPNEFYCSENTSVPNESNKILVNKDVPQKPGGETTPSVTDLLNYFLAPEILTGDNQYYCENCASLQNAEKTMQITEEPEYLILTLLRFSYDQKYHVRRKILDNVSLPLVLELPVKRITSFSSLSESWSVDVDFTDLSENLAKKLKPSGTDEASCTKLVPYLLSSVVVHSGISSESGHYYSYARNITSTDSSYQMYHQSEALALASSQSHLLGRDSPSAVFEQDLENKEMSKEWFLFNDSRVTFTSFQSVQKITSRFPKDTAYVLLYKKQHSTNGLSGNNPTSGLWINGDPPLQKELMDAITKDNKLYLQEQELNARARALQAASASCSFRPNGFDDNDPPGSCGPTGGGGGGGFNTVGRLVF
Procedure, shortened: as §1

[4] = biological target: T3, USP39 (UniProt Q53GS9)
T3 sequence (whole entry): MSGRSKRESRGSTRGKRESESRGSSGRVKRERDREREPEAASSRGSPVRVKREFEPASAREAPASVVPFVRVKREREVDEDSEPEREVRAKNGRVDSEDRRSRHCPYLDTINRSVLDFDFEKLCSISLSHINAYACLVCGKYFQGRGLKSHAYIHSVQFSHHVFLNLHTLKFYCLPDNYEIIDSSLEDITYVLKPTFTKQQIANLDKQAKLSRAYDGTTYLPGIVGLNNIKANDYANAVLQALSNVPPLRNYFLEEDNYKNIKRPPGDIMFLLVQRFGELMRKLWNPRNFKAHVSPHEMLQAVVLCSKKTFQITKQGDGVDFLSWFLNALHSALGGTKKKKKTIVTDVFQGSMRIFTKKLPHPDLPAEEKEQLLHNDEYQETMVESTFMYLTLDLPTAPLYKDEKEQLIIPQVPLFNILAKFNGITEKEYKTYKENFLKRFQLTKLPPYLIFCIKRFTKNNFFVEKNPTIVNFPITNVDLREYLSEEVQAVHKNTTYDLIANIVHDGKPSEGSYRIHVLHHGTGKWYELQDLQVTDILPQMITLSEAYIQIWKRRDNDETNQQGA
Procedure, shortened: as §1

[5] = biological target: T4, USP4 (UniProt Q13107)
T4 sequence (whole entry): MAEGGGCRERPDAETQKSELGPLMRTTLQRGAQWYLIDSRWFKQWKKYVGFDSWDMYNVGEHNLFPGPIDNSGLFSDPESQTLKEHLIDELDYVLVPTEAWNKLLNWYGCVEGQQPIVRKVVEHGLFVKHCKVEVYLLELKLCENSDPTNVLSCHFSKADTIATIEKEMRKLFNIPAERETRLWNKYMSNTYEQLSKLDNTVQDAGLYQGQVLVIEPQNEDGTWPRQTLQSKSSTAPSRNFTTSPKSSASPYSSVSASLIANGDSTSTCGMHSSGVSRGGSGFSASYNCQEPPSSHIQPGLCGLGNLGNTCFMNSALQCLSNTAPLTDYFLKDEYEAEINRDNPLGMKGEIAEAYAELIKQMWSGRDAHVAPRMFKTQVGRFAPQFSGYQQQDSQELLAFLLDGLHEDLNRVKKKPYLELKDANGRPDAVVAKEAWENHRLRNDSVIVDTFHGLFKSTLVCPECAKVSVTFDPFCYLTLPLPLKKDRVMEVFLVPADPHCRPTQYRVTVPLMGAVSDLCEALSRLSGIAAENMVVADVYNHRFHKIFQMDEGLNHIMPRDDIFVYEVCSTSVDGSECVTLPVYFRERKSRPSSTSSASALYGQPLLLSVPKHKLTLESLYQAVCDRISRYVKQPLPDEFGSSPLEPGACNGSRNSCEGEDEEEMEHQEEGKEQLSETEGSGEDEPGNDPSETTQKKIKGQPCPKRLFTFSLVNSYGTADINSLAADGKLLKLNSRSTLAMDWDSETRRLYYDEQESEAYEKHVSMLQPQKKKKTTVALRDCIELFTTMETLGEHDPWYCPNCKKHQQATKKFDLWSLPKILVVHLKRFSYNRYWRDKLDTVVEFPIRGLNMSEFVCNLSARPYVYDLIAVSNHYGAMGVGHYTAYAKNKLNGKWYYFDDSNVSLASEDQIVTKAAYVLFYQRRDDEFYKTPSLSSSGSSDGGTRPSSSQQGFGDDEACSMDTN
Procedure, shortened: as §1

Measured: log2 ratio of Biotin-Ahx-Ub-VS probe labelling

Sequence of USP34 (Q70CQ2 whole entry, the tested form may be a part): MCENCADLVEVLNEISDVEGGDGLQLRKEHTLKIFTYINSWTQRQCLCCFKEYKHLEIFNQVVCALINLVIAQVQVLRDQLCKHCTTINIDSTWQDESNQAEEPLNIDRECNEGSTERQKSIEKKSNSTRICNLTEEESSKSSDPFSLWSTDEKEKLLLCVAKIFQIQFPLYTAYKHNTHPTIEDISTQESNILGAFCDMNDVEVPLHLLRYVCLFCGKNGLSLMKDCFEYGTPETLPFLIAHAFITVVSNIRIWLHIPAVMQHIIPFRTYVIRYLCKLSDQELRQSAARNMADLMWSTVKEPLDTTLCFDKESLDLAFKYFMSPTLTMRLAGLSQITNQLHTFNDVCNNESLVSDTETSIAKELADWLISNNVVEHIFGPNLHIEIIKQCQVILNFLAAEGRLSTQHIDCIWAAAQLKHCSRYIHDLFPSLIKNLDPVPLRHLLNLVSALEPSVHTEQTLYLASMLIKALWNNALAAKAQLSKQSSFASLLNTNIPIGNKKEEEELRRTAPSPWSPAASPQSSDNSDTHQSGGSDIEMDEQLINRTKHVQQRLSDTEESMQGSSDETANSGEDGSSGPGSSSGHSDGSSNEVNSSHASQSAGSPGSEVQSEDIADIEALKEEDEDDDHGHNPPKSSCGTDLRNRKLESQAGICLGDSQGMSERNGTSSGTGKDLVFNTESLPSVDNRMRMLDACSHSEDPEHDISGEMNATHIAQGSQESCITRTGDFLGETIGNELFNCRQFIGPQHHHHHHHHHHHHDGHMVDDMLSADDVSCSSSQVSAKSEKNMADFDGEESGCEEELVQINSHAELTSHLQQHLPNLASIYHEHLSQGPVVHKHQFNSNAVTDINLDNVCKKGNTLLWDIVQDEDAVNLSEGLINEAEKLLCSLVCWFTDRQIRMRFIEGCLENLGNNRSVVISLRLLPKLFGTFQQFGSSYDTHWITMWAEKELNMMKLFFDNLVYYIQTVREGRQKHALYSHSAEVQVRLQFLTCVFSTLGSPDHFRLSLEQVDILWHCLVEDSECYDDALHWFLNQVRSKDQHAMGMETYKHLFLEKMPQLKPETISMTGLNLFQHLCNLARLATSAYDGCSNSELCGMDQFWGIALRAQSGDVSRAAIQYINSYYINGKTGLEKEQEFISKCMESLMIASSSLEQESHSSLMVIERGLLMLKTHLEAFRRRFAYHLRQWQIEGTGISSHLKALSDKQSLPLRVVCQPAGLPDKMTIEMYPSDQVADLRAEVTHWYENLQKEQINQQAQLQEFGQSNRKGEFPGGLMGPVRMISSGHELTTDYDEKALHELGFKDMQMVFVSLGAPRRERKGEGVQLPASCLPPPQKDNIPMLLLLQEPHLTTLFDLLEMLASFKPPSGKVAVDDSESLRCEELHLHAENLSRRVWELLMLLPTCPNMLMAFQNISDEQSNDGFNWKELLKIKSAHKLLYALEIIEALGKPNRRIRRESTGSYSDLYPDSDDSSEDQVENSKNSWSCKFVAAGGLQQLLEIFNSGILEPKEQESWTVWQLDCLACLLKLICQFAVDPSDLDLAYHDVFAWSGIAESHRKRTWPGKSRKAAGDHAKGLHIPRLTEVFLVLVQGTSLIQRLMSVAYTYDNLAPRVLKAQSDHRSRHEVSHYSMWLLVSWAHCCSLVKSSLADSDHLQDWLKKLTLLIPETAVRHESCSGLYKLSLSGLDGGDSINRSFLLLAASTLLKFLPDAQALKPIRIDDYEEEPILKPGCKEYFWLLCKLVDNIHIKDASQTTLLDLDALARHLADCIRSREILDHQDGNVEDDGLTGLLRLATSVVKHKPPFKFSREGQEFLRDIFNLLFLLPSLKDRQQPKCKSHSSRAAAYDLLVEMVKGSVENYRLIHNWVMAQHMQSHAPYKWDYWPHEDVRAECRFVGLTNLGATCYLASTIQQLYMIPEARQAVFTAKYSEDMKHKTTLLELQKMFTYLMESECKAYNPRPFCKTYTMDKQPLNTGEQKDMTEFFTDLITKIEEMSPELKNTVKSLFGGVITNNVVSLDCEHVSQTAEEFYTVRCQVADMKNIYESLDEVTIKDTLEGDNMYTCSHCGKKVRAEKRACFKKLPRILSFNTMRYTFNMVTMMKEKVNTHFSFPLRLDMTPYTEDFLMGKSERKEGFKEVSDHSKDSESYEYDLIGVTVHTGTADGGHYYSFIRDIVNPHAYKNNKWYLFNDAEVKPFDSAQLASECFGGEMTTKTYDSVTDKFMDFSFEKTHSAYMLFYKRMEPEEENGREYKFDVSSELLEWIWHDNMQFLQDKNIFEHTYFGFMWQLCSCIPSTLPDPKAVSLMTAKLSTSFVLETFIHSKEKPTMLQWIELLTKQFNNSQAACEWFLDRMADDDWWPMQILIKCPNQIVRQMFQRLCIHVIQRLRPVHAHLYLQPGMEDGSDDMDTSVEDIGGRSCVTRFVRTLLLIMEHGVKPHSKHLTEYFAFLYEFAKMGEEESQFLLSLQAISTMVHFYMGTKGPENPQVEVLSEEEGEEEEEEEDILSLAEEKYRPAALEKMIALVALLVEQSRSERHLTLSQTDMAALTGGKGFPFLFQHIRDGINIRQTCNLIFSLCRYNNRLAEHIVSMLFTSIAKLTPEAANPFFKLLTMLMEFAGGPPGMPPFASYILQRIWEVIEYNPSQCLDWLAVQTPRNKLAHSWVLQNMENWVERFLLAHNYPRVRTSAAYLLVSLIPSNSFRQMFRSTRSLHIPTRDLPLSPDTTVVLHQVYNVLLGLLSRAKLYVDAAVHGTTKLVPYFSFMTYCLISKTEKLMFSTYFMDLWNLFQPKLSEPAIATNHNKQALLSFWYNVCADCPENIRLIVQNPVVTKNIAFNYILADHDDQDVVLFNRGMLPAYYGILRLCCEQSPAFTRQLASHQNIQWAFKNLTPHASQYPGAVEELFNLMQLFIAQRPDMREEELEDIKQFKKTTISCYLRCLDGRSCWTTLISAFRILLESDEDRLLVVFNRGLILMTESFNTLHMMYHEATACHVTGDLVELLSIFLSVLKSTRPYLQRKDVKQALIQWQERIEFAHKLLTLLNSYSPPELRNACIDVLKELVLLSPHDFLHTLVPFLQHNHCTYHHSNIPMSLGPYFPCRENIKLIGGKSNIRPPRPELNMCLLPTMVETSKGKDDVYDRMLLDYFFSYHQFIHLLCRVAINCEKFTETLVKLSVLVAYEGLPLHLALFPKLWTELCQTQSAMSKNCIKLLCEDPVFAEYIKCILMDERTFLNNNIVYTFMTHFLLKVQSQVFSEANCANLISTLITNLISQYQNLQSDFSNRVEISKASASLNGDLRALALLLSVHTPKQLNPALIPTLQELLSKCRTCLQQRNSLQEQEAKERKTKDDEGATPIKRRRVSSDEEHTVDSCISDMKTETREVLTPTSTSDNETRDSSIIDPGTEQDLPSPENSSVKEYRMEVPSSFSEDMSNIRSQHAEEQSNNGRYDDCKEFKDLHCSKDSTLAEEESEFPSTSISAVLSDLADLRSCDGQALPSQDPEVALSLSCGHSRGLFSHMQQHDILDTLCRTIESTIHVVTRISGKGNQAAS

Cc1ccc(C(=O)NCCNC(=O)CCl)cc1
inactive: [1] -0.0636 | [2] 0.0541 | [3] -0.00607 | [4] -0.0936 | [5] -0.258
